Results published in PubChem BioAssay AID1159580 (chemical genetic matrix, 2015).
“And” between values parts separate entries of the source, which are not always exact repeats. Equal entries are not always repeated. The campaign covered roughly 5,500 compounds. About 2,000 (36%) were called active. Roughly 18% stayed inconclusive and do not appear here. Some of the results follow. Values without a mark were called inactive. No stated cut-off is given here; in the data, active means normalized growth mostly below about 0.91 (no sharp cut-off); inconclusive means no clear call, values can overlap the other calls; inactive means mostly above about 0.92.

Experiment: chemical genetic growth profiling, strain panel (AID 1159580);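 further: tested at 20 µM; growth read once vehicle control cultures reached saturation at 30 °C; 1 = growth at the plate median or of vehicle wells; lower values mean less growth of the strain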
Details: S. cerevisiae deletion strains, growth OD

CC1(C)C(=O)C=C[C@@]2(C)C1C=C[C@]1(C)C2CC[C@@]2(C)[C@H](c3ccoc3)OC(=O)C3OC321 (some centres not stated)
normalized growth (locus YAL013W, strain DEP1, active compounds read low): 0.949 | normalized growth (locus YAL021C, strain ccr4, active compounds read low): 1.02 | normalized growth (locus YAL026C, strain drs2, active compounds read low): 0.972 | normalized growth (locus YAL030W, strain snc1, active compounds read low): 0.985 | normalized growth (locus YBL061C, strain skt5, active compounds read low): 0.974 | normalized growth (locus YBR009C, strain hhf1, active compounds read low): 0.915 | normalized growth (locus YBR021W, strain FUR4, active compounds read low): 1.01 | normalized growth (locus YBR023C, strain chs3, active compounds read low): 0.981 | normalized growth (locus YBR171W, strain sec66, active compounds read low): 0.971 | normalized growth (locus YBR229C, strain ROT2, active compounds read low): 0.986 | normalized growth (locus YBR231C, strain swc5, active compounds read low): 1 | normalized growth (locus YBR279W, strain paf1, active compounds read low): 0.964 | normalized growth (locus YCL011C, strain gbp2, active compounds read low): 0.981 | normalized growth (locus YCL016C, strain dcc1, active compounds read low): 0.98 | normalized growth (locus YCL029C, strain bik1, active compounds read low): 0.986 | normalized growth (locus YCL061C, strain MRC1, active compounds read low): 0.971 | normalized growth (locus YCL069W, strain vba3, active compounds read low): 1 | normalized growth (locus YCR088W, strain abp1, active compounds read low): 1 | normalized growth (locus YDL005C, strain med2, active compounds read low): 0.988 | normalized growth (locus YDL035C, strain GPR1, active compounds read low): 0.979 | normalized growth (locus YDL040C, strain nat1, active compounds read low): 1 | normalized growth (locus YDL074C, strain BRE1, active compounds read low): 0.862 | normalized growth (locus YDL101C, strain DUN1, active compounds read low): 0.957 | normalized growth (locus YDL134C, strain PPH21, active compounds read low): 0.948 | normalized growth (locus YDL185W, strain tfp1, active compounds read low): 0.998 | normalized growth (locus YDL192W, strain arf1, active compounds read low): 0.94 | normalized growth (locus YDR001C, strain nth1, active compounds read low): 0.991 | normalized growth (locus YDR069C, strain doa4, active compounds read low): 1 | normalized growth (locus YDR101C, strain arx1, active compounds read low): 0.978 | normalized growth (locus YDR137W, strain rgp1, active compounds read low): 0.663 (active) | normalized growth (locus YDR150W, strain NUM1, active compounds read low): 0.996 | normalized growth (locus YDR159W, strain sac3, active compounds read low): 0.843 (active) | normalized growth (locus YDR162C, strain NBP2, active compounds read low): 0.888 | normalized growth (locus YDR195W, strain ref2): 1.02 | normalized growth (locus YDR297W, strain sur2, active compounds read low): 0.985 | normalized growth (locus YDR318W, strain mcm21, active compounds read low): 0.939 | normalized growth (locus YDR334W, strain swr1, active compounds read low): 0.983 | normalized growth (locus YDR335W, strain msn5, active compounds read low): 0.998 | normalized growth (locus YDR388W, active compounds read low): 0.984 | normalized growth (locus YDR392W, strain spt3, active compounds read low): 0.314 (active) | normalized growth (locus YDR502C, strain sam2, active compounds read low): 0.948 | normalized growth (locus YEL003W, strain gim4, active compounds read low): 0.979 | normalized growth (locus YEL037C, strain rad23, active compounds read low): 0.992 | normalized growth (locus YEL061C, strain CIN8 (second series), active compounds read low): 0.997 | normalized growth (locus YEL061C, strain CIN8, active compounds read low): 0.983 | normalized growth (locus YER015W, strain faa2, active compounds read low): 0.985 | normalized growth (locus YER016W, strain bim1, active compounds read low): 0.993 | normalized growth (locus YER110C, active compounds read low): 0.986 | normalized growth (locus YER111C, strain swi4, active compounds read low): 0.994 | normalized growth (locus YER155C, strain BEM2 (second series), active compounds read low): 0.894 | normalized growth (locus YER155C, strain BEM2, active compounds read low): 0.953 | normalized growth (locus YER167W, strain BCK2, active compounds read low): 0.976 | normalized growth (locus YFR010W, strain ubp6, active compounds read low): 1 | normalized growth (locus YGL078C, strain dbp3, active compounds read low): 0.993 | normalized growth (locus YGL086W, strain mad1, active compounds read low): 0.948 | normalized growth (locus YGL167C, strain pmr1, active compounds read low): 0.967 | normalized growth (locus YGL173C, strain kem1, active compounds read low): 0.97 | normalized growth (locus YGL227W, strain vid30, active compounds read low): 0.991 | normalized growth (locus YGL240W, strain doc1, active compounds read low): 1.02 | normalized growth (locus YGL248W, strain PDE1, active compounds read low): 0.974 | normalized growth (locus YGL253W, strain hxk2, active compounds read low): 0.992 | normalized growth (locus YGR135W, strain pre9, active compounds read low): 0.953 | normalized growth (locus YGR252W, strain gcn5, active compounds read low): 0.912 | normalized growth (locus YHR013C, strain ard1, active compounds read low): 0.916 | normalized growth (locus YHR027C, strain rpn1, active compounds read low): 0.971 | normalized growth (locus YHR030C, strain SLT2, active compounds read low): 0.915 | normalized growth (locus YHR079C, strain IRE1 (second series), active compounds read low): 0.977 | normalized growth (locus YHR079C, strain IRE1, active compounds read low): 0.943 | normalized growth (locus YHR094C, strain hxt1, active compounds read low): 0.989 | normalized growth (locus YHR129C, strain ARP1, active compounds read low): 0.926 | normalized growth (locus YHR142W, strain chs7, active compounds read low): 0.987 | normalized growth (locus YHR200W, strain rpn10, active compounds read low): 0.986 | normalized growth (locus YIL066C, strain RNR3, active compounds read low): 0.897 | normalized growth (locus YIL073C, strain SPO22, active compounds read low): 0.953 | normalized growth (locus YIL125W, strain kgd1, active compounds read low): 0.993 | normalized growth (locus YIR030C, strain dcg1, active compounds read low): 0.98 | normalized growth (locus YJL092W, strain hpr5, active compounds read low): 0.997 | normalized growth (locus YJL095W, strain BCK1 (second series), active compounds read low): 0.967 | normalized growth (locus YJL095W, strain BCK1, active compounds read low): 0.799 and 0.923 | normalized growth (locus YJL115W, strain asf1, active compounds read low): 1 | normalized growth (locus YJL129C, strain trk1, active compounds read low): 0.867 (active) | normalized growth (locus YJL134W, strain LCB3, active compounds read low): 0.997 | normalized growth (locus YJL154C, strain vps35, active compounds read low): 0.995 | normalized growth (locus YJL164C, strain tpk1, active compounds read low): 0.967 | normalized growth (locus YJL166W, strain qcr8, active compounds read low): 0.919 | normalized growth (locus YJL168C, strain set2, active compounds read low): 0.964 | normalized growth (locus YJL187C, strain SWE1 (second series), active compounds read low): 0.951 | normalized growth (locus YJL187C, strain SWE1, active compounds read low): 0.987 | normalized growth (locus YJR066W, strain TOR1, active compounds read low): 0.894 | normalized growth (locus YKL009W, strain mrt4, active compounds read low): 0.995 | normalized growth (locus YKL068W, active compounds read low): 0.998 | normalized growth (locus YKL085W, strain MDH1 (second series), active compounds read low): 0.985 | normalized growth (locus YKL085W, strain MDH1, active compounds read low): 0.985 | normalized growth (locus YKL160W, strain elf1, active compounds read low): 0.973 | normalized growth (locus YKL190W, strain CNB1, active compounds read low): 0.992 | normalized growth (locus YKR001C, strain vps1, active compounds read low): 0.949 | normalized growth (locus YKR026C, strain gcn3, active compounds read low): 0.995 | normalized growth (locus YKR091W, strain srl3, active compounds read low): 0.992 | normalized growth (locus YLL001W, strain dnm1, active compounds read low): 0.99 | normalized growth (locus YLL026W, active compounds read low): 0.986 | normalized growth (locus YLL041C, strain sdh2, active compounds read low): 0.989 | normalized growth (locus YLR027C, strain aat2, active compounds read low): 0.959 | normalized growth (locus YLR039C, strain RIC1, active compounds read low): 0.624 (active) | normalized growth (locus YLR058C, strain SHM2, active compounds read low): 0.97 | normalized growth (locus YLR102C, strain apc9, active compounds read low): 0.992 | normalized growth (locus YLR113W, strain HOG1, active compounds read low): 0.957 | normalized growth (locus YLR221C, strain rsa3, active compounds read low): 0.959 | normalized growth (locus YLR258W, strain gsy2, active compounds read low): 0.997 | normalized growth (locus YLR262C, strain YPT6 (second series), active compounds read low): 0.67 (active) | normalized growth (locus YLR268W, strain sec22, active compounds read low): 0.911 | normalized growth (locus YLR320W, strain mms22, active compounds read low): 0.838 (active) | normalized growth (locus YLR330W, strain CHS5, active compounds read low): 0.954 | normalized growth (locus YLR342W, strain FKS1, active compounds read low): 0.924 | normalized growth (locus YLR357W, strain rsc2, active compounds read low): 1.03 | normalized growth (locus YLR370C, strain arc18, active compounds read low): 0.988 | normalized growth (locus YLR371W, strain rom2, active compounds read low): 0.933 | normalized growth (locus YLR384C, strain iki3, active compounds read low): 0.99 | normalized growth (locus YLR418C, strain cdc73, active compounds read low): 0.655 (active) | normalized growth (locus YML016C, strain PPZ1, active compounds read low): 0.991 | normalized growth (locus YML032C, strain rad52, active compounds read low): 0.944 | normalized growth (locus YML120C, strain ndi1, active compounds read low): 0.994 | normalized growth (locus YML124C, strain tub3, active compounds read low): 0.983 | normalized growth (locus YMR058W, strain fet3, active compounds read low): 0.976 | normalized growth (locus YMR078C, strain ctf18, active compounds read low): 0.956 | normalized growth (locus YMR125W, strain sto1, active compounds read low): 0.969 | normalized growth (locus YMR129W, active compounds read low): 0.984 | normalized growth (locus YMR205C, strain PFK2, active compounds read low): 0.841 (active) | normalized growth (locus YMR223W, strain ubp8, active compounds read low): 0.963 | normalized growth (locus YMR231W, strain pep5, active compounds read low): 0.964 | normalized growth (locus YMR307W, strain GAS1, active compounds read low): 0.81 | normalized growth (locus YNL067W, strain RPL9B, active compounds read low): 0.973 | normalized growth (locus YNL071W, strain lat1, active compounds read low): 0.695 (active) | normalized growth (locus YNL183C, strain NPR1, active compounds read low): 0.921 | normalized growth (locus YNL209W, strain ssb2, active compounds read low): 0.984 | normalized growth (locus YNL233W, strain BNI4, active compounds read low): 0.955 | normalized growth (locus YNL248C, strain rpa49, active compounds read low): 0.978 | normalized growth (locus YNL250W, strain rad50, active compounds read low): 0.987 | normalized growth (locus YNL271C, strain bni1, active compounds read low): 0.983 | normalized growth (locus YNL298W, strain CLA4, active compounds read low): 0.989 | normalized growth (locus YNL307C, strain MCK1, active compounds read low): 0.867 (active) | normalized growth (locus YNL322C, strain KRE1 (second series), active compounds read low): 1.01 | normalized growth (locus YNL322C, strain KRE1, active compounds read low): 0.983 | normalized growth (locus YNR049C, strain mso1, active compounds read low): 0.985 | normalized growth (locus YNR052C, strain pop2, active compounds read low): 0.951 | normalized growth (locus YOL006C, strain TOP1, active compounds read low): 0.959 | normalized growth (locus YOL012C, strain htz1): 0.78 | normalized growth (locus YOL147C, strain pex11, active compounds read low): 0.961 | normalized growth (locus YOR001W, strain rrp6, active compounds read low): 0.991 | normalized growth (locus YOR061W, strain CKA2, active compounds read low): 0.983 | normalized growth (locus YOR069W, strain VPS5, active compounds read low): 0.992 | normalized growth (locus YOR070C, strain gyp1, active compounds read low): 0.952 | normalized growth (locus YOR080W, strain dia2, active compounds read low): 0.992 | normalized growth (locus YOR083W, strain WHI5, active compounds read low): 0.977 | normalized growth (locus YOR106W, strain vam3, active compounds read low): 0.972 | normalized growth (locus YOR136W, strain idh2, active compounds read low): 0.979 | normalized growth (locus YOR144C, strain elg1, active compounds read low): 0.957 | normalized growth (locus YOR184W, strain ser1, active compounds read low): 0.715 (active) | normalized growth (locus YOR231W, strain MKK1, active compounds read low): 0.936 | normalized growth (locus YOR265W, strain rbl2, active compounds read low): 0.986 | normalized growth (locus YOR270C, strain vph1, active compounds read low): 0.905 | normalized growth (locus YOR290C, strain snf2, active compounds read low): 0.938 | normalized growth (locus YOR316C, strain cot1, active compounds read low): 0.983 | normalized growth (locus YPL051W, strain arl3, active compounds read low): 0.945 | normalized growth (locus YPL078C, strain atp4, active compounds read low): 0.979 | normalized growth (locus YPL106C, strain sse1, active compounds read low): 0.942 | normalized growth (locus YPL240C, strain hsp82, active compounds read low): 0.985 | normalized growth (locus YPL256C, strain CLN2, active compounds read low): 0.92 | normalized growth (locus YPR119W, strain clb2, active compounds read low): 0.979 | normalized growth (locus YPR141C, strain kar3, active compounds read low): 0.977 | normalized growth (locus YPR163C, strain tif3, active compounds read low): 0.938 | normalized growth (locus YPR167C, strain met16, active compounds read low): 0.973 | normalized growth (strain wtn01, active compounds read low): 0.952
